Data published in PubChem BioAssay (NCI).
Compounds without any hit were thinned out: in the full panel of roughly 83,000, 20% have a hit.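 Percent growth is the endpoint: 0 to 100 indicates growth inhibition (40 means 60% inhibition), 0 means no net growth, and negative values indicate cell death.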 Unmarked numbers belong to inactive results. Active and inactive are the calls of the source. Rule for the calls: active = growth percent below 10; inactive = the rest.

Tests used:
Assay in all cases: NCI-60 one-dose screen, 48 h (100 = growth as untreated, 0 = no growth, -100 = all killed)
Conditions in all cases: 10 µM unless noted
[1] = tested on: T-47D breast
[2] = tested on: BT-549 breast
[3] = tested on: MDA-MB-435 melanoma
[4] = tested on: SW-620 colon
[5] = tested on: MCF7 breast
[6] = tested on: HCT-116 colon
[7] = tested on: HCC-2998 colon
[8] = tested on: KM12 colon

| Structure (SMILES) | growth [1] | growth [2] | growth [3] | growth [4] | growth [5] | growth [6] | growth [7] | growth [8] |
| --- | --- | --- | --- | --- | --- | --- | --- | --- |
| C=CCn1c(SCC(=O)Nc2ccc(C(=O)/C=C/c3ccc(Cl)cc3)cc2)nnc1-c1cc(-c2ccc(S(N)(=O)=O)cc2)nc2ccccc12 | 81.8% | 80.5% | 76.1% | 100% | 38.6% | -31.5% (active) | 101% | 87.2% |
| CCOc1ccc(NC(=O)CSc2oc(-c3ccccc3)nc2S(=O)(=O)c2ccc(F)cc2)cc1 | 63.1% | 96.5% | 88.9% | 89.6% | 71.4% | 21.9% | 85.3% | 84.9% |
| COc1ccc2c(c1)c(-c1noc(C(=O)c3cn(C)c4ccc(Br)cc34)n1)cn2C | 90% | 99.3% | 114% | 105% | 93% | 92.4% | 100% | 106% |
| O=C(O)[C@@H]1c2ccccc2-c2ccccc2[C@H]1C(=O)O | 102% | 114% | 100% | 101% | 94.6% | 92.6% | 100% | 105% |
| CC(C)CCNC(=O)Cn1cccc(NC(=O)OCc2ccccc2)c1=O | 104% | 110% | 115% | 108% | 95.1% | 110% | 103% | 107% |
| CCc1nc2c(=O)[nH]cnc2o1 | 105% | 102% | 110% | 106% | 96.4% | 103% | 109% | 110% |
| CC(C)(C)n1cc(-c2ccnc(NCCNS(=O)(=O)c3cccc(F)c3)c2)c(-c2ccccc2)n1 | 44.2% | 93% | 99.8% | 94.2% | 67.8% | 79% | 91% | 93.5% |
| OCCCC1CCN(C(Cc2ccccc2)c2ccccc2)CC1 (centres undefined) | 56.9% | 79.8% | 96.4% | 107% | 94.6% | 83.9% | 94.4% | 94.7% |
| Cn1c(=O)c2[nH]c(N/N=C/c3ccccc3Br)nc2n(C)c1=O | 108% | 99% | 113% | 109% | 91.4% | 103% | 118% | 98.6% |
| Cn1cc(-c2nonc2-c2c[nH]c3ccc(Br)cc23)c2cc(Br)ccc21 | 24.4% | 76.8% | 40.3% | 55.9% | 26.1% | 22.7% | 39.8% | 22.8% |
| Cc1ccc(-c2csc(NC(=O)CN3CCN(c4cc5c(cc4F)c(=O)c(C(=O)O)cn5C4CC4)CC3)n2)cc1 | 6.74% (active) | 16.2% | 14.4% | 27.4% | 6.16% (active) | 14.2% | 31.2% | 8.87% (active) |
| O=S(=O)(NCCCNc1nccc(-c2c(-c3ccc(F)c(O)c3)nc3occn23)n1)c1ccccc1 | 101% | 114% | 37.4% | 100% | 77.3% | 52.6% | 98.7% | 84.6% |
| CCn1c(=S)sc2c(Nc3ccc(F)cc3)nc(-c3cccnc3)nc21 | 30.5% | 54.2% | 81.1% | 90.6% | 73.1% | 21.4% | 86.1% | 69.7% |
| CC(C)CCC[C@@H](C)[C@H]1CC[C@H]2[C@@H]3CC=C4C[C@@H](C(C(=O)O)C(=O)O)CC[C@]4(C)[C@H]3CC[C@]12C | -13.8% (active) | -22.6% (active) | -55.6% (active) | -39.7% (active) | 1.84% (active) | -61.3% (active) | -47.5% (active) | -74.4% (active) |
| CN(C)c1ccc(/C=C/C(=O)c2ccc(-n3cc(CN4CCN(c5cc6c(cc5F)c(=O)c(C(=O)O)cn6C5CC5)CC4)nn3)cc2)cc1 | 76.8% | 32% | 64.7% | 43.2% | 24.2% | -10.3% (active) | 79.3% | 32.9% |
| CCN(CC)CCOc1ccc(C(=C(C)c2ccc(Cl)cc2)c2ccc(OCCN(CC)CC)cc2)cc1 | -66.4% (active) | -50.6% (active) | -95.1% (active) | -75.6% (active) | -76.5% (active) | -94.1% (active) | -91.2% (active) | -79% (active) |
| CN(Cc1ccc(C(F)(F)F)cc1)CC(O)C(=O)Nc1ccc(Cl)cc1 (centres undefined) | 18.4% | 56.1% | -4.56% (active) | -41.5% (active) | -23.4% (active) | -94.3% (active) | -48.2% (active) | -36.1% (active) |
| O=C1c2cccnc2C(=O)c2c1c(C(=O)NCCn1ccnc1)c1ccccn21 | 24.2% | 45.8% | -84.2% (active) | 12.9% | 0.25% (active) | -8.04% (active) | 22.4% | 31.3% |
| CCCCCCC1(C)NCCO1 (centres undefined) | 108% | 103% | 109% | 106% | 99.7% | 106% | 99.2% | 106% |
| CC(C)N1CCN(Cc2ccc3c(NNC(=O)c4ccccc4)nc4cc(F)ccc4n23)CC1 | 20.3% | 45.6% | 30.5% | 24.9% | 9.7% (active) | 24.5% | 25% | 23.1% |
| N=C(N)c1ccc(-c2ccc(-c3ccc(F)cc3)o2)o1 | 21.4% | 55.3% | -76.9% (active) | -36.7% (active) | 10.5% | 2.27% (active) | 18.4% | 7.92% (active) |
| C=C(C)[C@@H]1CC[C@]2(C(=O)O)CC[C@]3(C)[C@H](CC[C@@H]4[C@@]5(C)C[C@@H](Cc6cn(CCO[C@@H]7O[C@H](COC(C)=O)[C@H](OC(C)=O)[C@H](OC(C)=O)[C@H]7OC(C)=O)nn6)[C@H](O)C(C)(C)[C@@H]5CC[C@]43C)[C@@H]12 | 51.6% | 42.7% | 94.2% | 77.1% | 47.1% | 44.7% | 81.5% | 55.9% |
| O=C1/C(=C/c2ccc(Cl)c(Cl)c2)CN(C(=O)C(Cl)Cl)C/C1=C\c1ccc(Cl)c(Cl)c1 | -36.7% (active) | -58.5% (active) | -68.7% (active) | -71.5% (active) | -57.7% (active) | -92.5% (active) | -88.8% (active) | -71.2% (active) |
| CCN(CC)CCCN1C(=O)c2c(c(C)c3c(oc4cc(O)ccc43)c2C)C1=O | 97.7% | 94.8% | -61.1% (active) | -36% (active) | -69.2% (active) | -76.4% (active) | -88.9% (active) | -59.3% (active) |
| COc1ccc(/C=C2\COc3ccc(O)c(O)c3C2=O)cc1 | 6.94% (active) | -6.78% (active) | 11% | 6.34% (active) | 19% | 10.8% | 50.7% | 8.91% (active) |
| CCOC(=O)C#Cc1c(C(=O)OCC)nnn1[C@@H]1O[C@H](CO)[C@H]2OC3(CCCCC3)O[C@H]21 | 13.2% | 94.2% | 79.7% | -70.9% (active) | 8.45% (active) | 66.5% | 85.4% | 94.5% |
| Cc1ccccc1Cn1cnc2ccc(-c3cc(NC(=O)c4ccc(NC5CCN(C)CC5)cc4)n[nH]3)cc21 | 92.2% | 68.2% | 61% | 93.1% | 77.1% | 48.8% | 90.5% | 39.6% |
| O=C1NC(=O)c2c1c1c3ccccc3ccc1c1[nH]c3ccc(Br)cc3c21 | 4.7% (active) | 39.4% | 14% | 18% | 9.71% (active) | 7.95% (active) | 49.3% | 4.99% (active) |
